Measurements published in article PMC5540273 (PLoS ONE, 2017).

The compounds below were run on CDKL5. Conditions: concentration: 1 μM,replicates: in singlicate; n = 1.
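Note: KINOMEscan kinase panel screen.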

| SMILES | %Inh [%] |
| --- | --- |
| Cc1n[nH]c2ccc(-c3cc(OC[C@@H](N)Cc4ccccc4)cnc3-c3ccoc3)cc12.O=C(O)C(F)(F)F.O=C(O)C(F)(F)F [GSK507358] | 0 |
| CC(C)Nc1cc(-c2ccc3c(N)n[nH]c3c2)nc(N)n1 [GSK2221681] | 0 |
| CNC(=O)c1ccccc1Sc1ccc2c(/C=C/c3ccccn3)n[nH]c2c1 | 0 |
| Cl.Cl.NC[C@H](Cc1ccc(C(F)(F)F)cc1)NC(=O)c1cc(Br)c(-c2ccnc3[nH]ccc23)s1 [GSK1487252] | 0 |
| Cl.Cl.Nc1nc(-c2ccc3c(N)n[nH]c3c2)cc(N2CCCC(NC(=O)c3ccccc3)C2)n1 (centres unmarked) [GSK2286775] | 1 |
| O=C(NCCCN1CCOC1=O)c1cnc(NCc2cc(Cl)ccc2Cl)nc1NC1CCCC1 | 0 |
| CN(C)CC(O)COc1ccc(Nc2nccc(-c3cnn4nc(N5CCOCC5)ccc34)n2)cc1 (centres unmarked) [GW767488] | 98.2 |
| Cc1ccc(-n2nc(C(C)(C)C)cc2NC(=O)Nc2ccc(OCCN3CCOCC3)c3ccccc23)cc1 [GW839464] | 4 |
| Cc1cc(C(=O)Nc2ccc(Oc3ccc4nc(NC(=O)C5CC5)cn4n3)cc2)nn1-c1ccccc1 | 0 |
| C=CC(=O)Nc1cc2c(Nc3ccc(F)c(Cl)c3)ncnc2cc1OCCCN1CCOCC1 [GW781483] | 1 |
| Cc1cc2cn[nH]c2cc1-c1cccc2c(N)c(C(N)=O)nnc12 | 6 |
| C[C@@H]1CCN(C(=O)CC#N)C[C@@H]1N(C)c1ncnc2[nH]ccc12 | 0 |
| CC(C)N1C(=O)Cc2cc(Nc3ncc(C(F)(F)F)c(NCc4cccc(S(C)(=O)=O)c4)n3)ccc21 | 1 |
| C[C@H]1Oc2cc(cnc2N)-c2c(nn(C)c2C#N)CN(C)C(=O)c2ccc(F)cc21 | 0 |
| Cc1occc1-c1nc(N)c(OC[C@@H](N)Cc2c[nH]c3ccccc23)cc1-c1cc2c(C)n[nH]c2cn1 [GSK1660450] | 47 |
| Cc1ccc2c(-c3ccncc3)c(-c3ccc(F)cc3)nn2c1.Cl [GW461484] | 0 |
| CCN(CC)CCCCNc1ncc2cc(-c3c(Cl)cccc3Cl)c(NC(=O)NC(C)(C)C)nc2n1 | 0 |
| CCN(CC)CCOc1ccc(Nc2ncc3cc(-c4c(Cl)cccc4Cl)c(=O)n(C)c3n2)cc1 [SB-601273] | 0 |
| NC(=O)c1cc(-c2ccccc2)cc2c(C3CCNCC3)c[nH]c12 [GSK301362] | 0 |
| CCn1c(-c2nonc2N)nc2c(C#CC(C)(C)O)nc(OCCN)cc21.Cl.Cl [GSK902056] | 5 |
| O=C(NCCNc1ccnc(NCc2ccc(F)cc2)n1)c1cc2ccccc2s1 [GSK1379944] | 0 |
| Cl.Oc1cc(-c2nc(-c3ccccc3)[nH]c2-c2ccncc2)ccc1Cl [SB-386023] | 2 |
| COc1ccc(C[C@@H](CN)NC(=O)c2cc(Br)c(-c3ccnc4[nH]ccc34)s2)cc1.Cl.Cl [GSK1389063] | 95.5 |
| Cl.Cl.NC[C@H](CC1CCCCC1)NC(=O)c1cc(Br)c(-c2ccnc3[nH]ccc23)s1 [GSK1581427] | 0 |
| CN(C)CCOc1ccc(-c2cc(-c3c[nH]nc3-c3ccccn3)ccn2)cc1 [GW835314] | 1 |
| C[C@@H](Oc1cc(-c2cnn(C3CCNCC3)c2)cnc1N)c1c(Cl)ccc(F)c1Cl | 18 |
| Nc1nc(Nc2ccccc2)cc(-c2ccc3c(N)n[nH]c3c2)n1 [GSK2225749] | 0 |

These compounds were tested on CHEK1. Conditions: concentration: 1 μM,replicates: in singlicate; n = 1.

| SMILES | %Inh [%] |
| --- | --- |
| Cc1n[nH]c2ccc(-c3cc(OC[C@@H](N)Cc4ccccc4)cnc3-c3ccoc3)cc12.O=C(O)C(F)(F)F.O=C(O)C(F)(F)F [GSK507358] | 0 |
| CC(C)Nc1cc(-c2ccc3c(N)n[nH]c3c2)nc(N)n1 [GSK2221681] | 0 |
| Cl.Cl.NC[C@H](Cc1ccc(C(F)(F)F)cc1)NC(=O)c1cc(Br)c(-c2ccnc3[nH]ccc23)s1 [GSK1487252] | 14 |
| Cl.Cl.Nc1nc(-c2ccc3c(N)n[nH]c3c2)cc(N2CCCC(NC(=O)c3ccccc3)C2)n1 (centres unmarked) [GSK2286775] | 0 |
| O=C(NCCCN1CCOC1=O)c1cnc(NCc2cc(Cl)ccc2Cl)nc1NC1CCCC1 | 9 |
| CN(C)CC(O)COc1ccc(Nc2nccc(-c3cnn4nc(N5CCOCC5)ccc34)n2)cc1 (centres unmarked) [GW767488] | 0 |
| Cc1ccc(-n2nc(C(C)(C)C)cc2NC(=O)Nc2ccc(OCCN3CCOCC3)c3ccccc23)cc1 [GW839464] | 1 |
| Cc1cc(C(=O)Nc2ccc(Oc3ccc4nc(NC(=O)C5CC5)cn4n3)cc2)nn1-c1ccccc1 | 0 |
| C=CC(=O)Nc1cc2c(Nc3ccc(F)c(Cl)c3)ncnc2cc1OCCCN1CCOCC1 [GW781483] | 0 |
| Cc1cc2cn[nH]c2cc1-c1cccc2c(N)c(C(N)=O)nnc12 | 0 |
| C[C@@H]1CCN(C(=O)CC#N)C[C@@H]1N(C)c1ncnc2[nH]ccc12 | 0 |
| CC(C)N1C(=O)Cc2cc(Nc3ncc(C(F)(F)F)c(NCc4cccc(S(C)(=O)=O)c4)n3)ccc21 | 0 |
| C[C@H]1Oc2cc(cnc2N)-c2c(nn(C)c2C#N)CN(C)C(=O)c2ccc(F)cc21 | 16 |
| Cc1occc1-c1nc(N)c(OC[C@@H](N)Cc2c[nH]c3ccccc23)cc1-c1cc2c(C)n[nH]c2cn1 [GSK1660450] | 9 |
| Cc1ccc2c(-c3ccncc3)c(-c3ccc(F)cc3)nn2c1.Cl [GW461484] | 40 |
| CCN(CC)CCCCNc1ncc2cc(-c3c(Cl)cccc3Cl)c(NC(=O)NC(C)(C)C)nc2n1 | 0 |
| CCN(CC)CCOc1ccc(Nc2ncc3cc(-c4c(Cl)cccc4Cl)c(=O)n(C)c3n2)cc1 [SB-601273] | 52 |
| NC(=O)c1cc(-c2ccccc2)cc2c(C3CCNCC3)c[nH]c12 [GSK301362] | 20 |
| CCn1c(-c2nonc2N)nc2c(C#CC(C)(C)O)nc(OCCN)cc21.Cl.Cl [GSK902056] | 12 |
| O=C(NCCNc1ccnc(NCc2ccc(F)cc2)n1)c1cc2ccccc2s1 [GSK1379944] | 100 |
| Cl.Oc1cc(-c2nc(-c3ccccc3)[nH]c2-c2ccncc2)ccc1Cl [SB-386023] | 0 |
| COc1ccc(C[C@@H](CN)NC(=O)c2cc(Br)c(-c3ccnc4[nH]ccc34)s2)cc1.Cl.Cl [GSK1389063] | 89 |
| Cl.Cl.NC[C@H](CC1CCCCC1)NC(=O)c1cc(Br)c(-c2ccnc3[nH]ccc23)s1 [GSK1581427] | 60 |
| CN(C)CCOc1ccc(-c2cc(-c3c[nH]nc3-c3ccccn3)ccn2)cc1 [GW835314] | 0 |
| C[C@@H](Oc1cc(-c2cnn(C3CCNCC3)c2)cnc1N)c1c(Cl)ccc(F)c1Cl | 0 |
| Nc1nc(Nc2ccccc2)cc(-c2ccc3c(N)n[nH]c3c2)n1 [GSK2225749] | 0 |
